From PubChem BioAssay
TRPML1 blocker: blocks the human TRPML1 channel | Q9GZU1 | 390,000 compounds, 0.02% hits | AID 624415 | activity change, negative = inhibition, % (concentration not given with the values) | TRPML1-inducible cells, Ca2+ dye fluorescence, FDSS; hits give low values; inhibition of EC80 agonist-evoked calcium signal; in the data active = activity change below about -50%; inconclusive = between about -30% and that limit;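 note: stimulus is agonist 54-4 at its EC80 concentration; % is set by controls: 0 for no effect and ±100 for the full control effect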
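TRPML1-DL cells, Tet-induced overnight (~16 h, 37 °C) at 1,500 cells/well, were loaded with Ca8 no-wash dye plus quencher for 45-90 min at room temperature. Compounds were pinned during FDSS kinetic reading; agonist 54-4 at EC80 (4 uM final) then added.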
PTAP TSG101 blk: blocks PTAP/TSG101 interaction to inhibit HIV-1 budding. Fluorescence polarization, FITC-PTAP peptide / Tsg101 binding. Potency, µM (highest dose often 115 µM), for the others: at the highest dose activity change, negative = inhibition, usual class: inhibitors. 340,000 tested, under 10 active; active = well fitted inhibition curve with a large enough effect in the main read-out, with a control signal flat, not every such curve was filed as active; inconclusive = small, poorly fitted or top-dose-only effect, or effect the other way, or a change in a side signal; inactive = no such curve, though single readings can be large or run the other way; note: potency is the fitted concentration of half-maximal effect; % of control where 0% means no effect
Target sequence (Q99816 whole entry, looked up): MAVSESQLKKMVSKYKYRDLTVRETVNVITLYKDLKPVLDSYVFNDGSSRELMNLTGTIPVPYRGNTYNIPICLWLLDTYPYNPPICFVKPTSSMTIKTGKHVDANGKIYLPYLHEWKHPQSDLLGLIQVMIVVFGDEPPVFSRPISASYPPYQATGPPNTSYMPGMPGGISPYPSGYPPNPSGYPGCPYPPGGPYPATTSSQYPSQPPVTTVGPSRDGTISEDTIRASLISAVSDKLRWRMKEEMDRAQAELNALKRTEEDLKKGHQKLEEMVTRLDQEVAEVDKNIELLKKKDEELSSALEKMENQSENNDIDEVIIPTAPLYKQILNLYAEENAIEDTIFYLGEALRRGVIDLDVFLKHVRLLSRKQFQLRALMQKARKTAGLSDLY
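Steps: Tsg101 binding domain dispensed (10 uM final), compounds pinned in DMSO, FITC-labeled PTAP-motif peptide added (50 nM final); after 20 min binding at room temperature, polarization measured.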
TRPML1 agonist: agonists of human TRPML1 channel. activation, % (no concentration beside the values). Q9GZU1. 410,000 compounds, 0.12% hits. TRPML1-expressing cells, Ca2+ dye fluorescence, FDSS; in the data active = activation above about 50%; inconclusive = mostly about 30% to 49%; note: 0% is about no effect
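Agonist activity was taken from a 110 s kinetic Ca2+ dye read on the FDSS after pinning compounds onto TRPML1-DL cells. The cells were seeded at 1,500/well with Tet inducer, incubated about 16 h, then dye-loaded at room temperature.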
GRP78 ERSR act: induces the endoplasmic reticulum stress response in human glioma cells. U87-MG GRP78 promoter luciferase reporter, 16 h. Potency, µM, without a hit: top-dose activation, actives largely listed as activators. 420,000 compounds, 0.02% hits. AID 602332; active = well fitted activation curve with a large enough effect; inconclusive = small, poorly fitted or top-dose-only effect; inactive = no such curve, though single readings can be large or run the other way; note: potency is the fitted concentration of half-maximal effect; series mostly up to about 76 µM; % of control where 0% means no effect; nearly all actives have a fitted effect of over 35% in size
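ERSR induction read as luciferase luminescence (Bright-Glo, 10 min at room temperature) in stably transfected human U87-MG glioma cells exposed to compounds for 16 h, using GRP78 as sensor.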
KCNH2 3.1 inh: inhibitors of human KCNH2 3.1 potassium channel isoform; U2OS KCNH2 3.1, thallium flux FluxOr; hits give low values; activity change, % (tested at about 1.8 µM); 340,000 compounds, 0.95% hits; AID 720553;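 active = maximum activity change below -70%; inconclusive = maximum activity change from -70% to -50%; inactive = maximum activity change above -50%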;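 note: thallium influx rate constant from kinetic fluorescence after stimulation buffer; % is set by controls: 0 for no effect and ±100 for the full control effect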
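Normalized rate constant (relative to positive and negative DMSO controls) derived from a 2 min kinetic fluorescence read after stimulation; U2OS cells expressing the 3.1 isoform via virus at 1.77 x 10^8 /mL.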
hERG WT inh: blocks the wildtype human KCNH2 potassium channel. 340,000 compounds, 0.37% hits. activity change, % at 1.84 µM. AID 720551. U2OS, BacMam KCNH2, thallium flux FluxOr; hits give low values. Q12809;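 active = maximum activity change below -70%; inconclusive = maximum activity change between -70% and -50%; inactive = maximum activity change above -50%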; note: % is set by controls: 0 for no effect and ±100 for the full control effect
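U2OS cells were transduced with wild-type KCNH2 virus (2.03 x 10^8 / mL) for 4 h at room temperature, then cultured overnight at 37 C. Thallium flux was read with FluxOr dye. Rate constants were normalized to DMSO controls.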
The depositor's hits bear a star; ? = inconclusive; . = no result given. A selection: hits, their analogues and other compounds. The true share with any hit is near 1%.

SMILES	TRPML1 blocker	PTAP TSG101 blk	TRPML1 agonist	GRP78 ERSR act	KCNH2 3.1 inh	hERG WT inh
COc1ccc(CCNC(=O)c2cnn(-c3nccc(-c4cccs4)n3)c2C)cc1OC	.	.	.	11.4%	.	.
C#CCC(Cc1cnc2nc(N)nc(N)c2n1)c1ccc(C(=O)N[C@@H](CCC(=O)O)C(=O)O)cc1 (stereo partly drawn)	.	.	.	-0.5%	.	.
CCCCNC(=O)[C@@H]1CC=C[C@@H]2CCN(C3CCCCC3)C(=O)[C@@H]21	.	.	-0.9	-3.7%	.	.
CCOc1ccc(NC(=O)CN2CCN(CC(=O)c3ccc(OCC)cc3)CC2)cc1	-2.4	-4.5%	-0.8	-5.7%	-49.5	18.0
O=C(Cn1ncn2c(cc3sccc32)c1=O)NC1CCCC1	15.1	6.3%	0.6	-0.5%	-77.3*	18.3
CCOC(=O)[C@H]1[C@H]2COc3ccc(Cl)cc3[C@@H]2N2C(=O)c3cc(F)c(F)cc3NC(=O)[C@@]12C	-9.0	3.8%	0.2	1.4%	-193.5*	10.7
COC(=O)C(Cc1ccccc1)NC(=O)CCCC(=O)NCc1cccc(OC)c1 (stereo not drawn)	-8.4	-4.0%	-0.3	-0.1%	-2.1	-70.0*
O=C(c1cccc(F)c1)N1CCC2(CC1)CN(C(c1ccccc1)c1ccccc1)C2	.	.	.	-2.5%	.	.
Cc1ccnc(N2C3CCC2CC(O)(c2ccccc2)C3)n1 (stereo not drawn)	-4.7	-7.8%	0.4	-4.8%	8.0	20.9
FC(F)(F)c1ccc(CN2C[C@@H]3C(c4ccc(C(F)(F)F)cc4)C4(c5cccnc5)CC3(C4)[C@H]2c2ccccc2)cc1 (stereo partly drawn)	16.7	-2.4%	-0.5	-3.2%	-16.0	-1.9
CN1CCCN(C(=O)[C@@H]2C[C@@H](Sc3nc4ccccc4[nH]3)CN2Cc2ccc(OC(F)(F)F)cc2)CC1	.	.	.	-2.1%	.	.
CN(CC(=O)Nc1ccccc1Sc1ccccc1)C1CCCCC1	?	0.1%	60.2*	-4.4%	-0.1	-10.0
COc1ccc(N2CCN(C(c3ccccc3OC)c3nnnn3C3CCCC3)CC2)cc1 (stereo not drawn)	?	-8.9%	79.4*	-4.9%	-6.1	5.1
CC(C)(C)n1ncc2c(=O)n(Cc3c(Cl)cccc3Cl)cnc21	-2.9	.	2.5	-5.1%	.	.
O=C(Nc1ccc(N2CCN(C(=O)c3ccccc3)CC2)cc1)c1cccs1	80.0	-5.9%	1.6	1.0%	-176.7*	-136.3*
CC(C)=CCC/C(C)=C\CC/C(C)=C\CC/C=C(\C)CC/C=C(\C)CCC=C(C)C	.	.	.	-2.6%	.	.
Cc1cnc(C)c(-c2ccc(F)c3c2OC(CNC(=O)/C=C/c2cccs2)C3)n1 (stereo not drawn)	.	.	.	-4.9%	.	.
Cn1c(Cl)c(/C=N/OC(=O)C2CC2)c2ccccc21	3.8	-3.5%	1.4	-1.0%	-91.8*	3.4
CCOC(=O)C1=C(C)N=C2c3ccccc3C(=O)C2C1c1ccc(Cl)cc1 (stereo not drawn)	-2.5	0.5%	-0.5	4.4%	-104.8*	-17.3
O=C(NCCSC1CCCCC1)c1ccccc1	6.7	-8.0%	-0.4	4.1%	.	29.4
O=C(NCCc1nnc2n1CCN(Cc1ccccn1)CC2)c1ccc(F)cc1	.	.	.	-6.2%	.	.
COc1ccc(-c2nc(CN3CCC(C(=O)NCc4ccc(F)cc4)CC3)c(C)o2)cc1OC	-0.6	.	0.3	-2.3%	.	.
C[C@@H]([C@H](O)c1ccc(O)cc1)N1CCC(Cc2ccccc2)CC1	.	.	.	-5.3%	.	.
CO[C@@H]1[C@@H](OC2OC(C)C(OC3CC(C)(O)C(O)C(C)O3)C(N(C)C)C2O)[C@@H](CC=O)C[C@@H](C)[C@@H](OC2CCC(N(C)C)C(C)O2)/C=C/C=C/C[C@@H](C)OC(=O)C[C@H]1OC(C)=O (stereo partly drawn)	.	.	.	-2.7%	.	.
O=C(Nc1ccnn1C1CCN(CCCc2ccccc2)CC1)c1ccccc1Cl	23.5	-4.7%	0.4	-4.7%	-111.7*	-120.4*
SMILES	TRPML1 blocker	PTAP TSG101 blk	TRPML1 agonist	GRP78 ERSR act	KCNH2 3.1 inh	hERG WT inh
N=c1c(C(=O)NC2CCCCC2)cc2c(=O)n3ccccc3nc2n1CCc1ccccc1	14.0	-7.2%	0.6	-2.8%	-78.6*	?
Cc1c(C(=O)NCc2ccoc2)oc2ccc3c(c12)C(=O)CC(C)(C)O3	6.9	-0.6%	-0.9	2.4%	-7.5	5.4
CN(CCCn1ccc(NC(=O)OCc2ccccc2)nc1=O)CCc1ccccn1	.	.	.	2.9%	-85.3*	-4.5
COc1cc2c(cc1OC)[C@@H](Cc1cc(OC)c(OC)c(OC)c1)[N@+](C)(CCCOC(=O)CC/C=C/CCC(=O)OCCC[N@+]1(C)CCc3cc(OC)c(OC)cc3[C@H]1Cc1cc(OC)c(OC)c(OC)c1)CC2	.	.	.	-3.5%	.	.
CCCN1CCN(CCNC(=O)Nc2ccc(OC)c(OC)c2)CC1	-4.2	.	-0.5	-2.4%	.	.
COCC1CCCN(Cc2ccc3c(c2)CN(C(=O)c2ccc(-c4ccc(C)o4)cc2)CCO3)C1 (stereo not drawn)	.	.	.	-4.7%	.	.
CCN(CCNC(=O)C1CCN(Cc2nc(-c3ccc(Cl)cc3)oc2C)CC1)c1ccccc1	16.2	0.5%	0.3	-4.3%	-72.2*	-28.6
Cc1cc(C)c(CN2CCN(CCCn3ccc(NC(=O)OCc4ccccc4)nc3=O)CC2)c(C)c1	0.9	-6.1%	-1.3	-4.0%	-82.1*	-43.7
COc1cc(N)c(Cl)cc1C(=O)N[C@H]1CCN(CCCOc2ccc(F)cc2)C[C@H]1OC	-0.3	1.9%	-1.0	-0.9%	-84.2*	-70.1*
COc1ccccc1-c1cc2c(c(OC)c1)OCCN(C(=O)Cn1nc(-c3ccccc3)c3ccccc3c1=O)C2	.	.	.	-4.7%	.	.
c1ccc(COc2ccc(OCCCCN3CCCCC3)cc2)cc1	10.4	-6.8%	0.0	6.1%	-97.1*	9.1
OC(CN1CCCCC1)CN(c1ccccc1)c1ccccc1 (stereo not drawn)	84.0	-4.2%	0.8	-5.7%	-183.2*	38.0
CCC(=O)Nc1ccnc(-c2cccnc2)n1	2.4	-0.5%	0.4	-1.0%	-107.7*	4.8
COc1ccc2c(c1)C(=O)CCC2c1ccccc1 (stereo not drawn)	-7.0	0.3%	1.1	0.9%	-119.7*	8.0
CC[N+](C)(C)c1ccc(/C=C/c2ccncc2)cc1	.	.	7.0	-3.0%	.	.
CN(C)S(=O)(=O)c1ccc(-c2cn3ccccc3n2)cc1	13.0	-3.8%	0.2	3.0%	-23.6	2.7
O=C(CCCn1nnc2ccccc2c1=O)N[C@H](C(=O)O)c1ccccc1	-54.3*	0.9%	0.4	1.8%	4.7	-9.9
OCCNC(=S)Nc1ccc2c(c1)OCCO2	-10.6	-2.2%	-0.2	2.3%	0.2	0.1
